Laboratory results: PubChem BioAssay (NCATS)
Unmarked numbers belong to inactive results. Records with an inconclusive call do not appear. Entries that show only a call come without a potency. Calls of active or inactive are those of the source. Unless noted, the call rests on the fitted dose curve; in most records, active means well fitted curve in the direction sought with a large enough effect; inconclusive means small, poorly fitted or top-dose-only effect, or another doubt; inactive means no such curve, though single readings can be large; an effect the other way counts as inactive or inconclusive.

Key:
[1] = qHTS assay for measurement of the activity of small molecule inhibitors on Zika virus induced Caspase-3 activity in human iPSC derived neural progenitor cells (hNPCs) (AID 1224857); conditions: hNPCs ZIKV-induced caspase-3/7, Caspase-Glo luminescence, 6 h; series mostly up to 45.7 µM; further: nearly all actives have a fitted effect of over 65% in size
Method in brief: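 In medium with heparin 2 ug/ml and cyclopamine 2 uM, hNPCs (350 cells/well) received compound for one hour and then Zika virus at 2 FFU/cell; caspase activity was measured by Caspase-Glo 3/7 luminescence 6 h post-infection.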

[2] = qHTS assay for measurement of the activity of small molecule inhibitors on Zika virus induced Caspase-3 activity in human astrocytoma cells (AID 1224859); conditions: SNB-19 ZIKV-induced caspase-3/7, luminescence, 6 h; series mostly up to 45.7 µM
Method in brief: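 A cell-based luminescent caspase-3/7 assay used SNB-19 cells infected with ZIKV (2 FFU/cell) for 6 h following 1 h compound pretreatment.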

[3] = qHTS of pediatric cancer cell lines to identify multiple opportunities for drug repurposing: Primary screen for TC32 cells (AID 1347089); conditions: TC32 Ewing sarcoma viability, CellTiter-Glo luminescence, 48 h; series mostly up to 45.8 µM; further: nearly all actives have a fitted effect of over 60% in size
Method in brief: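 In the primary qHTS, MIPE compounds were tested at 11 concentrations (0.78 nM to 46 µM) and NPC compounds at 8 (0.59 nM to 46 µM) on TC32 cells for 48 h. CellTiter-Glo luminescence gave viability.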

[4] = qHTS Assay for Identifying Gametocytocidal Compounds (AID 743244); further: potency means the concentration at half of the fitted maximal effect;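 on max response: actives lower the fluorescent signal which means gametocytes are killed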; conditions: P. falciparum 3D7 stage III-V gametocytes, alamarBlue, 72 h; max response: active compounds read low
Method in brief: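 In this qHTS viability screen, late-stage 3D7 gametocytes are incubated with compound for 72 h, then with alamarBlue for 24 h; reduced resorufin fluorescence marks killing.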

[5] = P-glycoprotein substrates identified in KB-8-5-11 adenocarcinoma cell line, qHTS therapeutic library screen (AID 1346987); conditions: KB-8-5-11 (P-gp overexpressing) viability, CellTiter-Glo, 72 h; series mostly up to 44.5 µM; further: nearly all actives have a fitted effect of over 65% in size
Method in brief: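 Compounds are pinned in dose-response onto KB-8-5-11 cells (500 cells/well, colchicine-free medium) and left 72 h at 37 degree C. CellTiter-Glo luminescence then yields AC50 values.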

[6] = Natriuretic polypeptide receptor (hNpr1) antagonism - Pilot counterscreen GloSensor control cell line (AID 1347045; calls by dose curve; further: potency means the concentration at half of the fitted maximal effect); conditions: HEK293 cGMP GloSensor cells, SNP-stimulated luminescence, 20 min; series mostly up to 38.3 µM
Method in brief: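 Control counterscreen: luciferase cGMP-biosensor HEK293 cells (no Npr1) received compound for 30 min at room temperature after GloSensor substrate loading. Luminescence was measured before and 20 min after soluble guanylyl cyclase activation by 50 uM nitroprusside.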

[7] = molecular target: Atrial natriuretic peptide receptor 1 (Homo sapiens) (UniProt P16066); experiment: Natriuretic polypeptide receptor (hNpr1) antagonism - Pilot screen (AID 1347049; calls by dose curve;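 further: agonist-evoked cGMP luminescence read 20 min after hNppA addition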; further: potency means the concentration at half of the fitted maximal effect); conditions: hNpr1 cells, antagonist mode cGMP read-out; series mostly up to 57.5 µM
Method in brief: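 cGMP-sensor HEK293/hNpr1 cells, 1500/well, plated overnight at 37C. 2% GloSensor reagent, 2 h RT. Compound (23 nL pin transfer) 30 min RT, baseline luminescence pre-read. 0.1 nM hNppA, 20 min RT, post-read.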

[8] = NS1 protein of Zika virus - qHTS assay to identify small molecule inhibitors in human HEK 293 cells (AID 1347053); conditions: HEK293 ZIKV MR766 infection, NS1 TR-FRET, 24 h; series mostly up to 46.1 µM; further: nearly all actives have a fitted effect of over 55% in size
Method in brief: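 Readout was TR-FRET using paired anti-NS1 antibodies after 24 h infection of HEK 293 cells with ZIKV MR766 (MOI = 0.5). Compound preceded virus by 1 h; reduced signal reflects lower NS1 expression.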

[9] = molecular target: T1, Tyrosine-protein phosphatase non-receptor type substrate 1 (Homo sapiens) + Leukocyte surface antigen CD47 (Homo sapiens) (UniProt P78324+Q08722); experiment: CD47-SIRPalpha protein protein interaction - LANCE assay qHTS validation (AID 1347057; active means well fitted curve in the direction sought with a large enough effect in the signal ratio, with a control signal flat, not every such curve was filed as active; the % refers to the signal ratio); conditions: Recombinant CD47-His / biotin-SIRPalpha, TR-FRET ratio; series mostly up to 38.3 µM
Method in brief: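 Inhibition of soluble CD47/SIRPalpha ectodomain association by titrated compounds, measured as 665/615 nm time-resolved FRET ratio after sequential 30 min room-temperature incubations.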

[10] = molecular target: T1, Tyrosine-protein phosphatase non-receptor type substrate 1 (Homo sapiens) + Leukocyte surface antigen CD47 (Homo sapiens); experiment: CD47-SIRPalpha protein protein interaction - HTRF assay qHTS validation (AID 1347058; active means well fitted curve in the direction sought with a large enough effect in the signal ratio, not every such curve was filed as active; the % refers to the signal ratio); conditions: TR-FRET HTRF CD47-His / biotin-SIRPalpha binding, ratio 665/615; series mostly up to 38.3 µM
Method in brief: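 Soluble extracellular domains (6His-CD47, Avi-tag-biotinylated SIRPalpha) in PBS pH 7.4 with 0.05% IGEPAL CA-630. Compounds were preincubated 30 min at RT with CD47 and anti-His-Eu, then SIRPalpha and SAV-XL665 were added. TR-FRET 665/615 ratio.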

[11] = molecular target: T1, Tyrosine-protein phosphatase non-receptor type substrate 1 (Homo sapiens) + Leukocyte surface antigen CD47 (Homo sapiens); experiment: CD47-SIRPalpha protein protein interaction - Alpha assay qHTS validation (AID 1347059); conditions: AlphaScreen CD47-His/biotin-SIRPalpha binding, LOPAC; series mostly up to 38.3 µM;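 further: bead proximity luminescence from CD47 binding SIRPalpha after compound preincubation with SIRPalpha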
Method in brief: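 SIRPalpha-biotin 25 nM + cpd, 30 min RT, dark; add CD47-His 12.5 nM, 30 min; add Ni-NTA/SAV beads 10 ug/mL, 30 min; AlphaScreen. Buffer PBS pH 7.4 + 0.05% IGEPAL CA-630. Non-biotinylated SIRPalpha as control inhibitor.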

[12] = molecular target: Parathyroid hormone/parathyroid hormone-related peptide receptor (Homo sapiens) (UniProt Q03431); experiment: qHTS for PTHR1 Agonists: Optimization Screen against the NCGC LOPAC library (AID 1347079); conditions: HEK293 GP2 PTHR1 GloSensor cAMP luminescence, 1 h; series mostly up to 57.1 µM;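 further: GloSensor cAMP luminescence in HEK-293 GP2 cells expressing human PTHR1 with IBMX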
Method in brief: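 HEK-293 GP2 cells, PTHR1 + GloSensor cAMP; 3000 cells/well, o/n. Luciferin + IBMX 0.5mM each (stock), 1 hr 37C. Cpd titration, 1 hr 37C. Lum after 15 min RT. Ctrl M-PTH(1-15) top 10uM.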

[13] = qHTS assay for cell viability of HEK293 cells (AID 743288); conditions: ATP luminescence (CellTiter-Glo), 18 h, active compounds read low; further: nearly all actives have a fitted effect of over 50% in size
Method in brief: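 ATP luminescence (CellTiter-Glo) reports metabolically competent cell number after parental HEK293 cells, 2,000/well, were treated with DMSO-dissolved compounds for 18 h at 37 C; reagent incubation 30 min, room temperature.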

[14] = qHTS assay for cell viability of the p53RE-bla HCT-116 cell line (AID 743292); conditions: p53RE-bla HCT-116 viability, ATP luminescence, 16 h; series mostly up to 95 µM; further: nearly all actives have a fitted effect of over 55% in size
Method in brief: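 After plating at 4,000 cells per well and a 5 h rest at 37 C, HCT-116 cells carrying p53RE-bla received test chemicals in DMSO. Sixteen hours later at 37 C, CellTiter-Glo was added and luminescence recorded following 30 min at room temperature.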

T1 sequence (P78324 whole entry, looked up, the tested form may be a part): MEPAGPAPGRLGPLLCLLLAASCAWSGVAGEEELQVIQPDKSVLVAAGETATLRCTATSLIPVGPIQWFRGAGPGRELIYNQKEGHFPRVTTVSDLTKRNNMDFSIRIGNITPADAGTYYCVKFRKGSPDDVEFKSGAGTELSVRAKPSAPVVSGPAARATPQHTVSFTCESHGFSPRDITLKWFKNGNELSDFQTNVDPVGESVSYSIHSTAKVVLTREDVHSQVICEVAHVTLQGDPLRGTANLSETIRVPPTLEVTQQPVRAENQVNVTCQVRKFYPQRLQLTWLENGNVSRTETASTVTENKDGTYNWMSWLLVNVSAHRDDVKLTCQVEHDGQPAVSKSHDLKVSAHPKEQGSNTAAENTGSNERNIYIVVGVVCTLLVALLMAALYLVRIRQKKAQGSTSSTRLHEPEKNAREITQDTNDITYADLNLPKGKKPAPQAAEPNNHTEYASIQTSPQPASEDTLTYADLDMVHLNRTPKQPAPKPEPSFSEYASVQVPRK
T1 sequence (Q08722 whole entry, looked up, the tested form may be a part): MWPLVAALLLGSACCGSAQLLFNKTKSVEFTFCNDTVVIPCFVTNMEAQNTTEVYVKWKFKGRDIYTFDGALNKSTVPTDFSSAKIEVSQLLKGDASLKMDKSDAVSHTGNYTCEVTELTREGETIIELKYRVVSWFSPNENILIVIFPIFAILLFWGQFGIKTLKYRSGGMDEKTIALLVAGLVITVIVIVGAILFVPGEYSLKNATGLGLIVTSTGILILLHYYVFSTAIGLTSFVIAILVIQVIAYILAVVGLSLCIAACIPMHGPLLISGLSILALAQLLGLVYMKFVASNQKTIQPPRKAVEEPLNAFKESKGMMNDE
Sequence of Atrial natriuretic peptide receptor 1 (Homo sapiens) (P16066 whole entry, looked up): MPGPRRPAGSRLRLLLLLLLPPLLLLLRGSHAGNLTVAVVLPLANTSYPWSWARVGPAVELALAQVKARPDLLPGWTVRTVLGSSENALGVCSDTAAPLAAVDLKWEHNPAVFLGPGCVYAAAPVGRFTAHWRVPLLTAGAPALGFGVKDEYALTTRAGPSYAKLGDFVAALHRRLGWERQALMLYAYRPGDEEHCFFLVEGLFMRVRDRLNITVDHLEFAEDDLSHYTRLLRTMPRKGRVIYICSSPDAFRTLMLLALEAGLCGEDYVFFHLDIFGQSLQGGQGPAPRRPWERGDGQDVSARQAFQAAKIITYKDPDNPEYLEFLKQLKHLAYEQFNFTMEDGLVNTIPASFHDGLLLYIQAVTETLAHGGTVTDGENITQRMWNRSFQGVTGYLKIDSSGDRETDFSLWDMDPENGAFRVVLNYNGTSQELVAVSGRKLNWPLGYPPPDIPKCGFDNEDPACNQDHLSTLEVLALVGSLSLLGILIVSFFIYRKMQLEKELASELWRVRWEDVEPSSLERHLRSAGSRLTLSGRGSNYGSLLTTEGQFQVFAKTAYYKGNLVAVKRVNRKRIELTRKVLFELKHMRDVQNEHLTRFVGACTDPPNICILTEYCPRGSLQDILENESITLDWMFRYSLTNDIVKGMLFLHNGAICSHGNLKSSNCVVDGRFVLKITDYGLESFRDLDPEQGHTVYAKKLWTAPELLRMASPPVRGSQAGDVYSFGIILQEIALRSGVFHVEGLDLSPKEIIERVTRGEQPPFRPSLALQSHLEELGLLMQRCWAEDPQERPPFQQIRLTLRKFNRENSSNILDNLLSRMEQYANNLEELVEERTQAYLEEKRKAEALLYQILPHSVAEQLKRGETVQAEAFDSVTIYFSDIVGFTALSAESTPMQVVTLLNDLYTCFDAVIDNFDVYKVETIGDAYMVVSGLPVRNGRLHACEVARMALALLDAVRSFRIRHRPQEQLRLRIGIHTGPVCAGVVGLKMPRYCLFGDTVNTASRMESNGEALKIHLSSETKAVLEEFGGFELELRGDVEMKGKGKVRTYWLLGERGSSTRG
Sequence of Parathyroid hormone/parathyroid hormone-related peptide receptor (Homo sapiens) (Q03431 whole entry, looked up): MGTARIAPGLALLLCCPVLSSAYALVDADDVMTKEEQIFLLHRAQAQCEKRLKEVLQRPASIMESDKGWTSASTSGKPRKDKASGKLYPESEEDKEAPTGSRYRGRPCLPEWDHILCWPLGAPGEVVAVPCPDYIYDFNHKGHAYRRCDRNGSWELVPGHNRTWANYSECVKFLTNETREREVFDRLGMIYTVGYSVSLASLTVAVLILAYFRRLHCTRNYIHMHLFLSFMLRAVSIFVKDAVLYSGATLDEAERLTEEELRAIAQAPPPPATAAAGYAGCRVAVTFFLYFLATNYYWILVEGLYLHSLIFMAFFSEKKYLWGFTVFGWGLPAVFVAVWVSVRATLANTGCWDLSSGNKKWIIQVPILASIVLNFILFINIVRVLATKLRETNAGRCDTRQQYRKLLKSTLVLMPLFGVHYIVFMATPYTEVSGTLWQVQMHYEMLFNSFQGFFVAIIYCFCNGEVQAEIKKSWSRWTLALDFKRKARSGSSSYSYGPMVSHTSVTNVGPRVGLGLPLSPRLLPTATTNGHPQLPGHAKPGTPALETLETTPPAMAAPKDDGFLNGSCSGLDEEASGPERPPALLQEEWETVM

**Q.** For `CC1(C)OC(=O)Nc2ccc(Br)cc21`, which Potency [1] is on record?
**A.** inactive

**Q.** What about the outcome [2] of the same compound?
**A.** inactive

**Q.** What about the Potency [3] of the same compound?
**A.** inactive

**Q.** For `COc1cc(S(N)(=O)=O)cc(C(=O)O)c1OC`, which Potency [1] is on record?
**A.** inactive

**Q.** And the outcome [2]?
**A.** inactive

**Q.** What about the Potency [3] of the same compound?
**A.** inactive

**Q.** Which Potency [1] does the source give for `CCOc1ccccc1OCC1CNCCO1` (configuration not stated) here?
**A.** inactive

**Q.** And the outcome [2]?
**A.** inactive

**Q.** And the Potency [3]?
**A.** inactive

**Q.** What does the source list for `O=C(OCCN1CCOCC1)c1cccnc1Nc1cccc(C(F)(F)F)c1`?
**A.** Potency [1]: inactive; outcome [2]: inactive; Potency [3]: inactive

**Q.** With `COc1ccccc1N1CCN(CCN2C(=O)CC3(CCCC3)CC2=O)CC1` as the compound, how does the max response [4] read?
**A.** 21.4%

**Q.** What about the Potency [1] of the same compound?
**A.** inactive

**Q.** And the Potency [5]?
**A.** inactive

**Q.** What about the Potency [6] of the same compound?
**A.** inactive

**Q.** What about the Potency [7] of the same compound?
**A.** inactive

**Q.** And the Potency [8]?
**A.** inactive

**Q.** What about the outcome [9] of the same compound?
**A.** inactive

**Q.** What about the outcome [10] of the same compound?
**A.** inactive

**Q.** And the Potency [11]?
**A.** inactive

**Q.** What about the outcome [12] of the same compound?
**A.** inactive

**Q.** Which results are given for `COC(=O)C1=C(C)NC(COC(N)=O)=C(C(=O)OC(C)C)C1c1cccc(Cl)c1Cl` (configuration not stated)?
**A.** max response [4]: -16.2%; Potency [1]: inactive; outcome [2]: inactive; Potency [3]: inactive

**Q.** Which Potency [4] does the source give for `CCCCCCCCCCCCCC[N+](C)(C)C` here?
**A.** 14.1 µM (active)

**Q.** What about the Potency [1] of the same compound?
**A.** inactive

**Q.** And the outcome [2]?
**A.** inactive

**Q.** For `Cc1cc(O)c2c(O)c3c(O)cccc3cc2c1`, which max response [4] is on record?
**A.** 12.2%

**Q.** And the Potency [1]?
**A.** inactive

**Q.** And the outcome [2]?
**A.** inactive

**Q.** What about the Potency [3] of the same compound?
**A.** inactive

**Q.** What does the source list for `CCOC(=O)O[C@]1(C(=O)OCCl)CC[C@H]2[C@@H]3CCC4=CC(=O)C=C[C@]4(C)[C@H]3[C@@H](O)C[C@@]21C`?
**A.** max response [4]: -2.36%; Potency [1]: inactive; outcome [2]: inactive; Potency [3]: inactive

**Q.** For `CCCC(=O)c1cc(O)c(O)cc1O`, which max response [13] is on record?
**A.** -20%

**Q.** And the Potency [14]?
**A.** inactive

**Q.** For `O=C(Oc1ccccc1)c1cccc(C(=O)Oc2ccccc2)c1`, which max response [13] is on record?
**A.** -18.4%

**Q.** And the Potency [14]?
**A.** inactive

**Q.** For `C[N+](C)(C)CCO`, which Potency [6] is on record?
**A.** inactive

**Q.** What about the Potency [7] of the same compound?
**A.** inactive

**Q.** What about the outcome [10] of the same compound?
**A.** inactive

**Q.** For `CC(C)N(CCC(=O)c1ccc2ccccc2c1)Cc1ccccc1`, which Potency [6] is on record?
**A.** 13.1 µM (active)

**Q.** And the Potency [7]?
**A.** 13.5 µM (active)

**Q.** And the outcome [10]?
**A.** inactive
